Data published in PubChem BioAssay AID1159580 (chemical genetic matrix, 2015).
Where “and” joins values, the source holds several entries; their conditions need not be identical. Identical values can stand only once. The whole screen tested about 5,500 compounds, of which about 2,000 (36%) were called active. About 18% were inconclusive and are not listed. Rule as the data show it: active = normalized growth mostly below about 0.91 (no sharp cut-off); inconclusive = no clear call, values can overlap the other calls; inactive = mostly above about 0.92. Some of the results follow.

Assay: chemical genetic growth profiling, strain panel (AID 1159580);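 also: tested at 20 µM; growth read once vehicle control cultures reached saturation at 30 °C; 1 = growth at the plate median or of vehicle wells; lower values mean less growth of the strain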
Conditions: S. cerevisiae deletion strains, growth OD

Measured: normalized growth

CN=C(NC#N)NCCSCc1nc[nH]c1C
inactive: locus YAL013W, strain DEP1, stronger effect = lower value 0.997 | locus YAL021C, strain ccr4, stronger effect = lower value 1 | locus YAL026C, strain drs2, stronger effect = lower value 0.997 | locus YAL030W, strain snc1, stronger effect = lower value 0.998 | locus YAL040C, strain CLN3, stronger effect = lower value 1.01 | locus YBL061C, strain skt5, stronger effect = lower value 0.991 | locus YBR009C, strain hhf1, stronger effect = lower value 0.998 | locus YBR021W, strain FUR4, stronger effect = lower value 0.993 | locus YBR023C, strain chs3, stronger effect = lower value 0.996 | locus YBR171W, strain sec66, stronger effect = lower value 0.996 | locus YBR229C, strain ROT2, stronger effect = lower value 0.969 | locus YBR231C, strain swc5, stronger effect = lower value 1 | locus YBR279W, strain paf1, stronger effect = lower value 0.996 | locus YCL011C, strain gbp2, stronger effect = lower value 0.993 | locus YCL016C, strain dcc1, stronger effect = lower value 0.989 | locus YCL029C, strain bik1, stronger effect = lower value 0.979 | locus YCL061C, strain MRC1, stronger effect = lower value 1 | locus YCL069W, strain vba3, stronger effect = lower value 1.01 | locus YCR088W, strain abp1, stronger effect = lower value 0.998 | locus YDL005C, strain med2, stronger effect = lower value 1.01 | locus YDL035C, strain GPR1, stronger effect = lower value 1.01 | locus YDL040C, strain nat1, stronger effect = lower value 1.01 | locus YDL074C, strain BRE1, stronger effect = lower value 1.01 | locus YDL101C, strain DUN1, stronger effect = lower value 0.984 | locus YDL134C, strain PPH21, stronger effect = lower value 1 | locus YDL185W, strain tfp1, stronger effect = lower value 0.977 | locus YDL192W, strain arf1, stronger effect = lower value 0.995 | locus YDR001C, strain nth1, stronger effect = lower value 1 | locus YDR069C, strain doa4, stronger effect = lower value 0.997 | locus YDR101C, strain arx1, stronger effect = lower value 0.992 | locus YDR137W, strain rgp1, stronger effect = lower value 1.01 | locus YDR150W, strain NUM1, stronger effect = lower value 1 | locus YDR159W, strain sac3, stronger effect = lower value 0.997 | locus YDR162C, strain NBP2, stronger effect = lower value 0.994 | locus YDR195W, strain ref2 0.976 | locus YDR297W, strain sur2, stronger effect = lower value 0.997 | locus YDR318W, strain mcm21, stronger effect = lower value 0.999 | locus YDR334W, strain swr1, stronger effect = lower value 0.996 | locus YDR335W, strain msn5, stronger effect = lower value 1.01 | locus YDR363W, strain ESC2, stronger effect = lower value 0.998 | locus YDR388W, stronger effect = lower value 0.991 | locus YDR392W, strain spt3, stronger effect = lower value 0.905 | locus YDR502C, strain sam2, stronger effect = lower value 1.02 | locus YEL003W, strain gim4, stronger effect = lower value 1.01 | locus YEL037C, strain rad23, stronger effect = lower value 0.998 | locus YEL061C, strain CIN8 (second series), stronger effect = lower value 1 | locus YEL061C, strain CIN8, stronger effect = lower value 0.998 | locus YER002W, strain NOP16, stronger effect = lower value 1.02 | locus YER015W, strain faa2, stronger effect = lower value 1.01 | locus YER016W, strain bim1, stronger effect = lower value 1 | locus YER110C, stronger effect = lower value 0.975 | locus YER111C, strain swi4, stronger effect = lower value 0.993 | locus YER155C, strain BEM2 (second series), stronger effect = lower value 0.97 | locus YER155C, strain BEM2, stronger effect = lower value 0.99 | locus YER167W, strain BCK2, stronger effect = lower value 0.997 | locus YFR010W, strain ubp6, stronger effect = lower value 1 | locus YGL078C, strain dbp3, stronger effect = lower value 0.989 | locus YGL086W, strain mad1, stronger effect = lower value 1 | locus YGL167C, strain pmr1, stronger effect = lower value 0.995 | locus YGL173C, strain kem1, stronger effect = lower value 0.997 | locus YGL227W, strain vid30, stronger effect = lower value 0.991 | locus YGL240W, strain doc1, stronger effect = lower value 0.986 | locus YGL248W, strain PDE1, stronger effect = lower value 0.993 | locus YGL253W, strain hxk2, stronger effect = lower value 0.997 | locus YGR078C, strain PAC10, stronger effect = lower value 0.996 and 1.01 | locus YGR135W, strain pre9, stronger effect = lower value 0.992 | locus YGR229C, strain SMI1, stronger effect = lower value 0.996 | locus YGR252W, strain gcn5, stronger effect = lower value 1.1 | locus YHR013C, strain ard1, stronger effect = lower value 0.972 | locus YHR027C, strain rpn1, stronger effect = lower value 0.993 | locus YHR030C, strain SLT2, stronger effect = lower value 0.977 and 1.03 | locus YHR079C, strain IRE1 (second series), stronger effect = lower value 0.986 | locus YHR079C, strain IRE1, stronger effect = lower value 1.07 | locus YHR094C, strain hxt1, stronger effect = lower value 0.99 | locus YHR129C, strain ARP1, stronger effect = lower value 0.985 | locus YHR142W, strain chs7, stronger effect = lower value 0.998 | locus YHR200W, strain rpn10, stronger effect = lower value 0.99 | locus YIL066C, strain RNR3, stronger effect = lower value 0.998 | locus YIL073C, strain SPO22, stronger effect = lower value 1.01 | locus YIL125W, strain kgd1, stronger effect = lower value 0.992 | locus YIR030C, strain dcg1, stronger effect = lower value 0.991 | locus YJL092W, strain hpr5, stronger effect = lower value 0.994 | locus YJL095W, strain BCK1 (second series), stronger effect = lower value 0.996 | locus YJL095W, strain BCK1, stronger effect = lower value 0.952 and 1.02 | locus YJL115W, strain asf1, stronger effect = lower value 1 | locus YJL129C, strain trk1, stronger effect = lower value 1.01 | locus YJL134W, strain LCB3, stronger effect = lower value 0.996 | locus YJL154C, strain vps35, stronger effect = lower value 1.01 | locus YJL164C, strain tpk1, stronger effect = lower value 0.992 | locus YJL166W, strain qcr8, stronger effect = lower value 1 | locus YJL168C, strain set2, stronger effect = lower value 0.983 | locus YJL187C, strain SWE1 (second series), stronger effect = lower value 0.988 | locus YJL187C, strain SWE1, stronger effect = lower value 1 | locus YJR043C, strain POL32, stronger effect = lower value 0.98 | locus YJR066W, strain TOR1, stronger effect = lower value 0.997
